ChEMBL document CHEMBL4808148, “HDAC6 screening dataset using tau-based substrate in an enzymatic assay yields selective inhibitors and activators” (2021)
In all, about 5,600 compounds went through this assay and about 390 (7%) showed an effect of 50% or more. Only a selection was taken, and strong results are over-represented in it overall.

Columns and labels:
[1] = molecular target: T1, Protein deacetylase HDAC6 (Homo sapiens) (UniProt Q9UBN7); details: at 10 µM
T1 sequence (whole entry): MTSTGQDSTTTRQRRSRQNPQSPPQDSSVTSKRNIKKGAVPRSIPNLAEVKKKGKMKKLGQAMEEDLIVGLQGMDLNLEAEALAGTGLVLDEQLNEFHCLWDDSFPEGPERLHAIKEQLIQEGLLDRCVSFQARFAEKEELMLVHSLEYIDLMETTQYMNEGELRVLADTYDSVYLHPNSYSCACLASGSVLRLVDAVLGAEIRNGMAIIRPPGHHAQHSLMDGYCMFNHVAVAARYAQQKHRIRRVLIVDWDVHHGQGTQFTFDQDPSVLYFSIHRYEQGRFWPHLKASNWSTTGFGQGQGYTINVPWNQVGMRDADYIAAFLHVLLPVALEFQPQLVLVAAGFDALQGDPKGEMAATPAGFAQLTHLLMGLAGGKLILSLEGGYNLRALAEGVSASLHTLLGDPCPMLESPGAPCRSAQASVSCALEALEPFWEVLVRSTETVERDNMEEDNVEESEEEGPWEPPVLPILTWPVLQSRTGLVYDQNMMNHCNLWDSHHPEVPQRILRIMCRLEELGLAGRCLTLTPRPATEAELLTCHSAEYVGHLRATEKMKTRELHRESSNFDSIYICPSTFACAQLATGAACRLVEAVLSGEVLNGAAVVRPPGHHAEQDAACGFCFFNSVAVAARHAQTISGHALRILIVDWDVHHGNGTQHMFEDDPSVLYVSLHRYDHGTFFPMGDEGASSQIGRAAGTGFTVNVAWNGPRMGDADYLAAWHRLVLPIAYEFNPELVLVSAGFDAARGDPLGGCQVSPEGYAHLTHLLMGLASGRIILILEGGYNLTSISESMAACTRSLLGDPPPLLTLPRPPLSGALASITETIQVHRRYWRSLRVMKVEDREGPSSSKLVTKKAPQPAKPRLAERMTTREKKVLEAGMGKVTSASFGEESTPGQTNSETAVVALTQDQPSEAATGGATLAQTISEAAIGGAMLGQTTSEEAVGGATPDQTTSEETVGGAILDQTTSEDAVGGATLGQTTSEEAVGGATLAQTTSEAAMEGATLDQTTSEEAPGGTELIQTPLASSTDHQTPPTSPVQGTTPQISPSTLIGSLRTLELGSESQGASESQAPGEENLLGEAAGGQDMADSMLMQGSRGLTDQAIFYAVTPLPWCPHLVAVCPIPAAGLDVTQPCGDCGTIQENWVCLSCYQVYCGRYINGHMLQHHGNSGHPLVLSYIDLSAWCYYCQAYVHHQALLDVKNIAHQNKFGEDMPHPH

[2] = molecular target: Protein deacetylase HDAC6 (Homo sapiens) (UniProt Q9UBN7); details: at 10 µM; remark: listed apart in the source

Row | Compound | inhibition [1] [%] | inhibition [2] [%]
1 | COc1ccc(-c2nc3cc(C4=NNC(=O)CC4C)ccc3[nH]2)cc1 (configuration not stated) | 87.1 | –
2 | C[C@@H]1OC(O)[C@H](O)[C@H](O)[C@H]1O (some centres not stated) | 8.33 | –
3 | CC(C)(C)NC(=O)[C@@H]1C[C@@H]2CCCC[C@@H]2CN1C[C@@H](O)[C@H](Cc1ccccc1)NC(=O)[C@H](CC(N)=O)NC(=O)c1ccc2ccccc2n1 | 2.2 | –
4 | CC(=O)O[C@]1(C(C)=O)CC[C@H]2[C@@H]3CCC4=CC(=O)CCC4=C3[C@@H](c3ccc(N(C)C)cc3)C[C@@]21C | 7.8 | –
5 | COC(=O)Nc1nc2cc(Sc3ccccc3)ccc2[nH]1 | 65.2 | –
6 | CN(C)Cc1ccc(S(=O)(=O)n2ccc(/C=C/C(=O)NO)c2)cc1 | 101 | –
7 | COc1ccc(-c2nc(N3CCOCC3)c3sc(CN(C)c4ncc(C(=O)NO)cn4)cc3n2)cn1 | 98 | –
8 | CC1(C)N=C(N)N=C(N)N1OCCCOc1cc(Cl)c(Cl)cc1Cl | 12 | –
9 | Cc1ccccc1/N=N/c1ccc(/N=N/c2c(O)ccc3ccccc23)c(C)c1 | 12 | –
10 | CC(C)NC(=O)N1CC[C@H](NC2=Nc3cc(F)ccc3N(CC(F)F)c3ccc(Cl)cc32)C1 | 29.2 | –
11 | O=C(O)C1CCCN(CCC=C(c2ccccc2)c2ccccc2)C1 (configuration not stated) | 18.1 | –
12 | CCN(CC)CCOC(=O)C1(c2ccccc2)CCCC1 | 12.3 | –
13 | CCC(=O)NC1Cc2ccccc2C(c2ccccc2)C1 (configuration not stated) | 0.79 | –
14 | COc1cc2c(cc1OC)CN(CCc1ccc(NC(=O)c3cccc4c(=O)c5cccc(OC)c5[nH]c34)cc1)CC2 | 59.7 | –
15 | COc1cc2nc(N3CCC(N4CCCCC4)CC3)nc(NC3CCCCCC3)c2cc1OC | 0.07 | –
16 | EUK 134, CHEMBL5308416 | – | 33.1
17 | Cc1cc2nc3ccc(N(C)C)cc3[s+]c2cc1N | 60.9 | –
18 | CC(=O)C(=Cc1cc(O)c(O)c([N+](=O)[O-])c1)C(C)=O | 13.4 | –
19 | Clc1ccc2c(NCCNc3ccnc4cc(Cl)ccc34)ccnc2c1 | 14.9 | –
20 | CC(C)C[C@@H](C(=O)N[C@@H](Cc1ccc(OCc2ccccc2)cc1)C(=O)NC(C)(C)C)N(C)Cc1ccc(C(C)(C)C)cc1 | 10.7 | –
21 | COc1oc(=O)c2cc(N)ccc2c1Cl | 22.8 | –
22 | Oc1cc(O)cc(/C=C/c2ccc(O)c(O)c2)c1 | 85.2 | –
23 | Cc1ccc(Sc2ccccc2N2CCNCC2)c(C)c1 | -7.14 | –
24 | Cc1c(Cn2c(C)nc3c(C(=O)O)cc(N4CCOCC4)cc32)cccc1C(F)(F)F | 13.4 | –
25 | Nc1cc(C(F)(F)F)c(-c2nc(N3CCOCC3)nc(N3CCOCC3)n2)cn1 | -6.25 | –
26 | CC1CCN(C(c2ccc(F)cc2)c2ccc(C(C)C(=O)O)cc2-c2ccc(C(F)(F)F)cc2)CC1 (configuration not stated) | 27.9 | –

Row | Compound | inhibition [1] [%] | inhibition [2] [%]
27 | COc1ccc2c(c1)-c1nn(CCCN(C)C)c3ccc([N+](=O)[O-])c(c13)N2 | 9.03 | –
28 | C#CCN1C(C)=C(C(=O)OC)C(c2cccc([N+](=O)[O-])c2)C(C(=O)OCC)=C1C (configuration not stated) | -1.94 | –
29 | O=C(Nc1ccc(Oc2ccc(Cl)cn2)c(Cl)c1)c1ccccn1 | 44.2 | –
30 | O=c1oc2cc(O)ccc2s1 | 15.3 | –
31 | Cc1[nH]c(/C=C2\C(=O)Nc3ccccc32)c(C)c1CCC(=O)O | 30.1 | –
32 | Cc1csc2c(N[C@@H](C)CN3CCN(S(=O)(=O)c4ccc(Cl)c(Cl)c4)CC3)ncnc12 | 7.29 | –
33 | CC(C)Cc1ccc(C(C)C(=O)NO)cc1 (configuration not stated) | 49.7 | –
34 | CN(Cc1ccccc1)C(=O)[C@H](Cc1ccc2ccccc2c1)NC(=O)[C@@H]1C[C@@H](O)CN1C(=O)c1cn(C)c2ccccc12 | 84.1 | –
35 | N[C@H](CSC(c1ccccc1)(c1ccccc1)c1ccccc1)C(=O)O | -3.09 | –
36 | COc1ccc(Cl)c(Nc2ncnc3cc(OCC4CCN(C)CC4)c(OC)cc23)c1 | 6.69 | –
37 | N#Cc1c(O)c2c(-c3ccc(-c4ccccc4O)cc3)csc2[nH]c1=O | 94.5 | –
38 | Cc1sc2c(c1C)C(c1ccc(Cl)cc1)=N[C@@H](CC(=O)Nc1ccc(OCCOCCOCCOCCNc3cccc4c3C(=O)N(C3CCC(=O)NC3=O)C4=O)cc1)c1nnc(C)n1-2 (some centres not stated) | 9.19 | –
39 | N[C@H](C(=O)O)c1ccc(O)cc1 | 4.75 | –
40 | Cc1nc2n(c(=O)c1CCN1CCC(c3noc4cc(F)ccc34)CC1)CCCC2O (configuration not stated) | -9.07 | –
41 | CC(C)c1cc(-c2n[nH]c(=O)n2-c2ccc3c(ccn3C)c2)c(O)cc1O | 29.4 | –
42 | COc1ccc2nc(NC(=O)Nc3ccccc3)sc2c1 | 109 | –
43 | N#Cc1ccncn1 | 5.74 | –
44 | CCc1[nH]c(=O)[nH]c1C(=O)c1ccncc1 | -6.73 | –
45 | C/C=C\C1=C(C(=O)O)N2C(=O)C(NC(=O)C(N)c3ccc(O)cc3)C2SC1 (configuration not stated) | -7.76 | –
46 | CN(C)CCn1cc(S(=O)(=O)c2cccc(F)c2)c2cccnc21 | 14.3 | –
47 | O[C@@H]1CO[C@H]2[C@@H]1OC[C@@H]2O | 0.18 | –
48 | CC(=O)/N=c1/sc(S(N)(=O)=O)nn1C | -2.26 | –
49 | O=C1c2ccccc2-c2n[nH]c3cccc1c23 | 88.8 | –
50 | COc1ccc(CC(=O)NC(N/C(=N/C#N)Nc2cccc3ncccc23)C(C)(C)C)cc1OC (configuration not stated) | 17.5 | –
51 | CC(=O)NC(C(=O)O)C(C)(C)SN=O (configuration not stated) | 2.51 | –
52 | CC(C)(C)NC(=O)[C@@H]1CN(Cc2cccnc2)CCN1C[C@@H](O)C[C@@H](Cc1ccccc1)C(=O)N[C@H]1c2ccccc2C[C@H]1O | 1.38 | –
